Measurements reported in PubChem BioAssay (Tox21).
Results filed as inconclusive are left out. A call without a number means that no potency is given here. Activity calls are given as the source filed them. The call rests on the fitted dose curve; in most records, active means well fitted cell-killing curve with a large enough effect in the repeat runs; inconclusive means weak or mixed curves, or effect the other way; inactive means flat fitted curve, though single readings scatter.

Assay: qHTS assay to identify small molecule antagonists of the constitutive androstane receptor (CAR) signaling pathway - cell viability counter screen (AID 1224837); further: nearly all actives have a fitted effect of over 45% in size
Details: HepG2-CYP2B6-hCAR viability, CellTiter-Fluor, 23 h, co-treated with 50 nM CITCO; series mostly up to 92.4 µM
Excerpt: National Center for Advancing Translational Sciences [NCATS]
NIH Chemical Genomics Center [NCGC]
U.S. Environmental Protection Agency [EPA]
National Institutes of Environmental Health Sciences [NIEHS]
National Toxicology Program [NTP]
U.S. Food and Drug Administration [FDA]
The constitutive androstane receptor (CAR) is a nuclear receptor which regulates multiple drug metabolizing enzymes (DMEs) and transporters. Activating CAR will generally increase the transcription and subsequent translation of CYP2B6 and CYP3A4. These two DMEs represent about 50% of the drug metabolizing potential in the body. When CAR is deactivated, the metabolizing potential in the body will decrease, subsequently increasing the toxicity in the body or lowering the therapeutic potential of a pro-drug. Recently, there have also been studies performed indicating CARs role in energy metabolism and cancer therapy. Therefore, inhibiting CARs activity could have a potential effect on diabetes and cancer. Identifying environmental toxins and compounds which modulate CAR, through the use of the Tox21 10K compound collection, will be an important step in determining the toxicity and potential therapeutic effects these factors will have on the human body. To differentiate true CAR antagonists from cytotoxic substances, the assay is multiplexed with a cell viability assay.
Tox21 Assay Protocol Summary:
A double-stable (hCAR and CYP2B6-2.2kb) transfected cell line, derived from human hepatoma (HepG2) cells, was utilized for the duration of the quantitative high-throughput screens. The HepG2-CYP2B6-hCAR cells were dispensed at 2500 cells/4 uL/well in 1536-well white solid bottom plates using a Multidrop Combi. After the assay plates were incubated at 37 C/5% CO2 for 4 hrs, 23 nL of compounds at 15 concentrations (from 5-48 columns) or positive control (from 1 to 4 columns) were transferred to the assay plates using a Pintool station. One uL of CITCO (final concentration = 50 nM) was added, using a Flying Reagent Dispenser, inside each well. After a 23 hr incubation period at 37 C/5% CO2, 1 uL of CellTiter-Fluor reagent was added into each well of the assay plates using a Flying Reagent Dispenser. The fluorescence intensity in the plates was then measured using a ViewLux plate reader.

SMILES | Potency
CN(C)NC(=O)CCC(=O)O | inactive
CN1C(=O)CCS(=O)(=O)C1c1ccc(Cl)cc1 (stereo not given) | inactive
CCOP(=S)(OCC)Oc1ccc([N+](=O)[O-])cc1 | inactive
C[C@H]1C(=O)O[C@@H]2CCN3CC=C(COC(=O)[C@](C)(O)[C@]1(C)O)[C@H]23 | inactive
CCNc1nc(Cl)nc(NC(C)C)n1 | inactive
CN(C)C(=O)Nc1cccc(C(F)(F)F)c1 | inactive
O=C/C=C/c1ccccc1 | inactive
O=[N+]([O-])c1ccc(Cl)cc1 | inactive
CNc1cnn(-c2cccc(C(F)(F)F)c2)c(=O)c1Cl | inactive
Cl/C=C/Cl | inactive
C=CC(=O)OCC(CC)CCCC (stereo not given) | inactive
O=C(O)Cc1ccccc1 | inactive
O=C(O)C1C(C(=O)O)C2(Cl)C(Cl)=C(Cl)C1(Cl)C2(Cl)Cl (stereo not given) | inactive
CN(C)C(=O)C(c1ccccc1)c1ccccc1 | inactive
O=[N+]([O-])c1ccc(Cl)c(Cl)c1 | inactive
O=C(O)c1cc(Oc2ccc(C(F)(F)F)cc2Cl)ccc1[N+](=O)[O-] | inactive
Cc1ccc(O)c(C)c1 | inactive
CN(C)CCC#N | inactive
CN(C)C(=O)Cl | inactive
CNC(=O)O/N=C(\SC)C(=O)N(C)C | inactive

SMILES | Potency
O=C(O)COc1ccccc1 | inactive
CSc1nnc(C(C)(C)C)c(=O)n1N | inactive
CCSC(=O)N1CCCCCC1 | inactive
COC(C)(C)CCCC(C)C/C=C/C(C)=C/C(=O)OC(C)C (stereo not given) | inactive
O=[N+]([O-])c1cc([As](=O)(O)O)ccc1O | inactive
FC(F)(F)c1ccc(Cl)cc1 | inactive
Oc1c(Br)cc(Br)cc1Br | inactive
OCCCCO | inactive
C[C@]12CC[C@H](O)CC1=CC[C@@H]1[C@@H]2CC[C@]2(C)C(=O)CC[C@@H]12 | inactive
O=C(O)C(Br)Br | inactive
c1ccc2c(c1)CCCC2 | inactive
CNC(=O)Oc1cccc2ccccc12 | inactive
OCc1ccco1 | inactive
Oc1ccc(Cl)cc1 | inactive
CCCCCCCCCCCCCCCCCC(=O)O | inactive
Cc1ccccc1N | inactive
Cc1cccc(N)c1C | inactive
Clc1cnc(Oc2ccc(Oc3ncc(Cl)cc3Cl)cc2)c(Cl)c1 | inactive
Cc1cccc(C)c1NC(=O)CN1CCCC1=O | inactive
CC(C)(C)C(=O)CCl | inactive
